# Assay results reported in PubChem BioAssay (Tox21).
# Results filed as inconclusive are left out. Unmarked numbers belong to inactive results. Calls of active or inactive are those of the source. Calls come from the whole dose curve; as a rule, active = well fitted inhibition curve with a large enough effect in the repeat runs; inconclusive = weak or mixed curves; inactive = no such curve, though single readings can be large or run the other way. Positions of bridges follow the written chain, without caps; N, C: chain ends. Where a SMILES comes first, the peptide text is derived from it. Non-standard residues stand in square brackets, D forms with d. Residues, ends and D or L forms follow the SMILES beside them. hArg = N=C(N)NCCCC[C@H](N)C(=O)O; Mpa = O=C(O)CCS
# Target: Cytochrome P450 2C19 (Homo sapiens) (UniProt P33261)
# Assay: Cytochrome P450 Family 2 Subfamily C Member 19 (CYP2C19) small molecule antagonists: luciferase reporter qHTS assay (AID 1671197); note: nearly all actives have a fitted effect of over 65% in size
# Settings: P450-Glo CYP2C19 enzyme, luciferin luminescence, 1 h; series mostly up to 115 µM; activity change, negative = inhibition: at the top concentration
# Source text: National Center for Advancing Translational Sciences [NCATS]
# U.S. Environmental Protection Agency [EPA]
# National Institutes of Environmental Health Sciences [NIEHS]
# National Toxicology Program [NTP]
# U.S. Food and Drug Administration [FDA]
# Cytochrome P450 (CYP) enzymes are membrane-bound hemeproteins that play a key role in metabolism of drugs and xenobiotics. Evaluation of the effect of chemicals on CYP isozymes is useful to minimize the adverse drug reactions and toxicities in drug development process. Tox21 chemicals were tested for their effect on CYP enzyme activities by using P450-Glo (TM) screening systems (Promega Corporation, Madison, WI). These systems provide a luminescent method containing proluciferin substrates and are converted to luciferin products by CYP isozymes. The luciferin products formed are detected with a luciferin detection reagent, and the amount of light produced is proportional to CYP activity. P450-Glo (TM) CYP2C19 screening system (Catalog. No. V9880) was used to detect the compounds that interfere in CYP2C19 activity. The positive control compound used for CYP2C19 assay is ketoconazole (Sigma-Aldrich, St. Louis, MO).
# Tox21 Assay Protocol Summary:
# Two ul of enzyme-substrate mix was dispensed into medium binding white/solid 1536-well plates (Greiner Bio-One North America Inc., Monroe, NC) using a BioRaptr Flying Reagent Dispenser (FRD, Beckman Coulter, Brea, CA). Compounds dissolved in DMSO and positive control (ketoconazole) were transferred to the assay plates at 23 nl using a Pintool station (Wako, San Diego, CA). The assay plates were incubated at room temperature for 10 min. Then 2 ul of NADPH regeneration solution was added to each well of the assay plates using an FRD and incubated at 37C for 1 h. The reaction was stopped by adding 4 ul of detection reagent using an FRD and after 20 min incubation at room temperature the luminescence signal was measured using a ViewLux plate reader (Perkin Elmer, Shelton, CT). Data were expressed as relative luminescence units.
# % is set by controls: 0 for no effect and ±100 for the full control effect; potency is the fitted concentration of half-maximal effect.
# Sequence of Cytochrome P450 2C19 (Homo sapiens) (P33261 whole entry, looked up): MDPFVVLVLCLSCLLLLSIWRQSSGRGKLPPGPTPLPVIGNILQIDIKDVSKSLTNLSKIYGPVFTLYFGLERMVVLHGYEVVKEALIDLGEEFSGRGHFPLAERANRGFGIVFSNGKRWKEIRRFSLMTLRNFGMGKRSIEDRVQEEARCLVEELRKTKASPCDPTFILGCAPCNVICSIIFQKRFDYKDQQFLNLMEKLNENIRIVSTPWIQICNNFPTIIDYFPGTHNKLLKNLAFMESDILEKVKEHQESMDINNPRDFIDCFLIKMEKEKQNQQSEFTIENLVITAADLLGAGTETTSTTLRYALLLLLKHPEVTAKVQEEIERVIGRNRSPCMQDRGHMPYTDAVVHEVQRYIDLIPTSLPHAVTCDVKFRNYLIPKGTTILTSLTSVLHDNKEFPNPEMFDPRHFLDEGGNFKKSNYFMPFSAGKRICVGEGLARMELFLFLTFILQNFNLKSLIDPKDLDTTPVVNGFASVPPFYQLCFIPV
Compound,"activity change, negative = inhibition",Potency
O=S(=O)(O)c1ccc2c(N=Nc3ccc(S(=O)(=O)O)c4ccccc34)c(O)c(S(=O)(=O)O)cc2c1,-14.2% [at 10.5 µM],–
CCCC(CC)c1ccccc1 (stereo not given),-16.8%,–
CCC(=O)c1c(O)cc(O)cc1O,-21.7% [at 52.9 µM],–
CC1CC(=O)CC(C)(C)C1 (stereo not given),3.09%,–
c1ccc(B(c2ccccc2)c2ccccc2)cc1,–,17.8 µM (active)
O=C1c2ccccc2C(=O)c2cc(Cl)ccc21,-15.8% [at 10.5 µM],–
CCCCCC(C)O (stereo not given),12.9%,–
CC(=O)O[Si](C)(OC(C)=O)OC(C)=O,-14%,–
CC(C)C1OCCN1CCOC(=O)NCCCCCCNC(=O)OCCN1CCOC1C(C)C (stereo not given),–,35.6 µM (active)
Cc1c(N)cccc1Cl,-17.5%,–
COC(C)(OC)OC,27.8%,–
C=CCOC(=O)CCCCCC,-11.9%,–
C=C(C)[C@@H]1CC=C(C)CC1,-10.7%,–
CC(=O)OCC(=O)Nc1cc(C#N)cc(NC(=O)COC(C)=O)c1Cl,-11.3% [at 52.9 µM],–
CC(=O)C1C(=O)C=C(C)OC1=O (stereo not given),-17.3%,–
CC(=O)O[C@H]1C[C@@H]2CC[C@@]1(C)C2(C)C,-10.3%,–
Cc1c(Cl)cccc1Cl,30.9%,–
CC(C)CCOC(=O)c1ccccc1,4.16%,–
OC[C@@H](O)C(O)[C@@H](O)CO (stereo not given in full),–,40.4 µM (active)
N[C@@H](CSCCCO)C(=O)O,3.16% [at 23.6 µM],–

Compound,"activity change, negative = inhibition",Potency
CC(=O)N[C@@H](CO)C(=O)N[C@@H](CC(=O)O)C(=O)N[C@@H](CCCCN)C(=O)N1CCC[C@H]1C(=O)O (Ac-SDKP-OH),-23.7% [at 52.9 µM],–
COc1cc(/C=C/C(N)=O)cc(OC)c1OC,-10.7% [at 52.9 µM],–
CC(=O)CCC1=C(C)CCCC1(C)C,–,35.6 µM (active)
Cc1ccnc(N)c1,13.5%,–
CCOC(=O)CC1(C)OCC(C)O1 (stereo not given),4.89%,–
CCC[C@@H]1C[C@@H](C(=O)N[C@@H]([C@H]2O[C@H](SC)[C@H](O)[C@@H](O)[C@H]2O)[C@@H](C)O)N(C)C1,0.977% [at 52.9 µM],–
CC(C)(C)NC[C@H](O)COc1cccc2c1CCCC2=O,6.56% [at 52.9 µM],–
CCCCCC/C=C/C(=O)OC,-3.4%,–
OCC1CCC(CO)CC1 (stereo not given),-1.08%,–
CCCCCCCCCCCCCCC(=O)NC(CO)CCCCCCCCCCCCCC (stereo not given),0.0056%,–
CC(C)COC(=O)c1ccccc1,-9.13%,–
O=C(CCCCC(=O)Nc1c(I)cc(I)c(C(=O)O)c1I)Nc1c(I)cc(I)c(C(=O)O)c1I,23.3% [at 52.9 µM],–
Cn1nnc2c(C(N)=O)ncn2c1=O,32.8% [at 52.9 µM],–
Cc1ccc(N)cc1S(=O)(=O)O,–,79.6 µM (active)
Nc1nc(-c2ccccc2)c(Br)c(=O)[nH]1,4.9% [at 52.9 µM],–
CC(S)C(C)S (stereo not given),-17.9%,–
O=C(NCN1CCOCC1)c1cnccn1,-1.57% [at 52.9 µM],–
Cc1cccc(Cl)c1,18.8%,–
NC(=O)[C@@H]1CSSCCC(=O)N[C@@H](CCCCN=C(N)N)C(=O)NCC(=O)N[C@@H](CC(=O)O)C(=O)N[C@@H](Cc2c[nH]c3ccccc23)C(=O)N2CCC[C@H]2C(=O)N1 ([Mpa][hArg]GDWPC-NH2; disulfide 1-7),-13.7% [at 52.9 µM],–
CCC(C)OC(C)CC (stereo not given),18.8%,–
